Laboratory results taken from PubChem BioAssay (EPA / NIEHS).
Where “and” joins values, the source holds several entries; their conditions need not be identical. Equal entries are not always repeated. Records with an inconclusive call do not appear. The source holds several records for some structures; these can differ, active in one and inactive in another. Calls of active or inactive are those of the source. The calls were made as follows: active = hit-call score of the fitted dose curve at least 0.9, where 1 is the maximum; inconclusive = response in the unintended direction; inactive = score below 0.9.

Assay: TOX21_p53_BLA_p5_viability: Viability Assessment in the Tox21 HCT-116 p53 Agonism Beta-lactamase Assay, Phase 5 (AID 2283600)
Excerpt: TOX21_p53_BLA_p5 is a cell-based, single-readout assay that uses HCT116, a human intestinal cell line, […] in a 1536-well plate.TOX21_p53_BLA_p5_viability is an assay readout measuring cellular ATP content and detected with CellTiter-Glo Luciferase-coupled ATP quantitation.TOX21_p53_BLA_p5_viability used a type of viability reporter where loss-of-signal activity can be used to understand changes in the cell viability. Furthermore, this assay endpoint can be referred to as a secondary readout, because this assay has produced multiple assay endpoints where this one serves a viability function. To generalize the intended target to other relatable targets, this assay endpoint is annotated to the cell cycle intended target family, where the subfamily is cytotoxicity.
Thawing Method: Place 14 mL of pre-warmed thaw medium into a 15 mL of conical tub. Remove the vial of cells to be thawed from liquid nitrogen and thaw rapidly by placing at 37C in a water bath with gentle agitation for 1-2 minutes. Decontaminate the vial by wiping with 70% ethanol before opening in a biological safety cabinet. Transfer the vial contents drop-wise into 14 mL of thaw medium in a sterile 15-mL conical tub. Centrifuge cells at 900 rpm for 4 minutes and resuspend in thaw medium. Transfer contents to the T75 tissue culture flask containing Thaw Medium and place flask in a humidified 37C/5% CO2 incubator. Switch to growth medium at first passage.Propagation Method: Aspirate medium, rinse once in DPBS, add 0.25% Trypsin/EDTA and swirl to coat the cell evenly. Add an equal volume of Growth Medium to inactivate Trypsin after 2-3 minutes incubation at 37C. Centrifuge cells at 900 rpm for 4 minutes and resuspend in growth medium. Cell should be passage or fed at least twice a week.Assay Protocol: Harvest cells from culture in growth medium and resuspend in assay medium. 2.2 Dispense 4000 cells/5 uL/well into 1536-well black/clear bottom plates using a Multidrop dispenser. After the cells were incubated at 37C for 5 hours, 23 nL of compounds dissolved in DMSO were transferred to the assay plate by a PinTool resulting in a 217-fold dilution. Incubate the plates for 16 hours at 37C, 5% CO2. Add 1 uL of 6X LiveBLAzer FRET B/G (CCF4-AM) Substrate Mixture to each well using a BioRAPTR dispenser and incubate the plates at room temperature for 2 hours. Measure fluorescence intensity at 460 and 530 nm emission and 405 nm excitation by an Envision detector. Data is expressed as the ratio of 460nm/530nm emissions. Add 4 uL of Cell-titer Glo to each well using BioRAPTR and incubate the plates at room temperature for […]. For cell viability readout that measures cytotoxicity, 4 ul/well of CellTiter-Glo reagent was added into the assay plates using a Flying Reagent Dispenser. After 30 min incubation at room temperature, the luminescence intensity in the plates was measured using a ViewLux plate reader.
In the case of `CCCCCCc1ccc(O)cc1O`, the outcome is reported as “inactive” and the AC50 is reported as 74.9 µM (active). In the case of `Cn1c(=O)c2c(ncn2C)n(C)c1=O`, the outcome is reported as “inactive”. In the case of `NC(=O)NO`, the outcome is reported as “inactive”. For `CC(C)=CCCC(C)CCO` (stereo not given), the outcome was “inactive”. With `CCOC(=O)CC(CC(=O)OCC)(OC(C)=O)C(=O)OCC` the outcome was “inactive”. With `CN(C)c1ccc(N=NS(=O)(=O)O)cc1` the outcome was “inactive”. In the case of `COCCOc1cc2cc(C(=O)NC3CCN(C(C)C)CC3)n(CC(=O)Nc3ccc(Cl)cn3)c2cn1`, the outcome is reported as “inactive”. For `CCCN(C1CCN(C(=O)C2CCNCC2)CC1)[C@@H]1CCc2ccc(OC)cc2C1`, the outcome was “inactive”. With `C=CC(=C)CCC=C(C)C` the outcome was “inactive”. For `O=C(CCCCCCCCc1cccnc1)N1CCC(C=C(c2ccccc2)c2ccccc2)CC1`, the AC50 was 13.9 µM (active). For `Cc1ccc(O)cc1`, the outcome was “inactive”. For `Nc1cccc(N)c1`, the outcome was “inactive”. In the case of `O=C(OC[C@H]1O[C@@H](OC(=O)c2cc(O)c(O)c(OC(=O)c3cc(O)c(O)c(O)c3)c2)[C@H](OC(=O)c2cc(O)c(O)c(OC(=O)c3cc(O)c(O)c(O)c3)c2)[C@@H](OC(=O)c2cc(O)c(O)c(OC(=O)c3cc(O)c(O)c(O)c3)c2)[C@@H]1OC(=O)c1cc(O)c(O)c(OC(=O)c2cc(O)c(O)c(O)c2)c1)c1cc(O)c(O)c(OC(=O)c2cc(O)c(O)c(O)c2)c1`, the outcome is reported as “inactive” and the AC50 is reported as 6.49 µM (active). With `C1N2CN3CN1CN(C2)C3` the outcome was “inactive”. For `O=C1CCC(N2C(=O)c3ccccc3C2=O)C(=O)N1` (stereo not given), the outcome was “inactive”. For `O=C(O)CCN(C1(C(=O)NO)CCCC1)S(=O)(=O)c1ccc(Oc2ccc(F)cc2)cc1`, the outcome was “inactive”. For `Fc1ccccc1[C@@H](F)COC1CCC(Nc2ncnc3[nH]ncc23)CC1` (stereo not given in full), the outcome was “inactive”. For `CC(C)=CCCC(C)=CC=O`, the outcome was “inactive”. With `CC(C)=CCC/C(C)=C/CO` the outcome was “inactive”. For `Cc1[nH]cnc1C[C@H]1CCc2c(C)c3ccccc3n2C1=O`, the outcome was “inactive”. In the case of `CNS(=O)(=O)c1cc(C(=O)N2CCC(CCN3C4CCC3CC(n3c(C)nc5ccccc53)C4)(c3cccc(F)c3)CC2)c(Cl)cc1F` (stereo not given), the outcome is reported as “inactive”. With `CCCCCCCCO` the outcome was “inactive”. With `CC(C)CCO` the outcome was “inactive”. For `O=C1OC(=O)C2C3C=CC(C3)C12` (stereo not given), the outcome was “inactive”. In the case of `CCN(C(=O)c1cc(C)cc(OC[C@H](C)Nc2ccncc2)c1)C(C)C`, the outcome is reported as “inactive”. In the case of `CC[C@H](C)C(=O)O[C@H]1C[C@@H](C)C=C2C=C[C@H](C)[C@H](CC[C@@H]3C[C@@H](O)CC(=O)O3)[C@H]21`, the AC50 is reported as 91.2 µM (active) and 33.6 µM (active) and the outcome is reported as “inactive”. With `Cc1ccc(N)cc1O` the outcome was “inactive”. With `CC[C@H]1OC(=O)[C@H](C)[C@@H](O[C@H]2C[C@@](C)(OC)[C@@H](O)[C@H](C)O2)[C@H](C)[C@@H](O[C@@H]2O[C@H](C)C[C@H](N(C)C)[C@H]2O)[C@](C)(O)C[C@@H](C)C(=O)[C@H](C)[C@@H](O)[C@]1(C)O` the outcome was “inactive”. In the case of `CCCCC(CC)COC(=O)c1ccc(C(=O)OCC(CC)CCCC)cc1` (stereo not given), the outcome is reported as “inactive”. In the case of `CC(C)c1cccc(C(C)C)c1N1C(=O)c2ccc(O)cc2C1=O`, the AC50 is reported as 79 µM (active). In the case of `CCC(C)(C)C(=O)O[C@H]1C[C@@H](C)C=C2C=C[C@H](C)[C@H](CC[C@@H]3C[C@@H](O)CC(=O)O3)[C@H]21`, the outcome is reported as “inactive”. For `COCCOCCOCCOC`, the outcome was “inactive”. With `CC(C)CC(C)(O)C#CC(C)(O)CC(C)C` (stereo not given) the outcome was “inactive”. In the case of `CCCCC(CC)COC(=O)CCCCCCCCC(=O)OCC(CC)CCCC` (stereo not given), the outcome is reported as “inactive”. With `C[C@](N)(Cc1ccc(O)c(O)c1)C(=O)O` the outcome was “inactive”. For `CN(C)c1ccc(Cc2ccc(N(C)C)cc2)cc1`, the outcome was “inactive”. For `C=CCCCCCCCCC(=O)O`, the outcome was “inactive”.
